In PubChem BioAssay AID504890 (The Scripps Research Institute Molecular Screening Center, 2011):
Unmarked numbers belong to inactive results.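 The calls were made as follows: active = EC50 at or below 10 µM; inactive = EC50 above 10 µM.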

Assay: FP signal increase by Cy5-IP20 peptide alone, dose response, artefact control for PKA-R2B complex activator project, biochemical, fluorescence polarization, 1536-well HTS (AID 504890)
Settings: Cy5-IP20 FP artifact counterscreen, no PKA-R2B complex

Structure (SMILES) | EC50 [µM]
O=C(O)c1sccc1SCc1ccc(Cl)cc1Cl | > 114
CCOP1(=O)OCC2OC(n3cnc4c(N)ncnc43)C(O)C2O1 (centres undefined) | > 114
Nc1ncnc2c1nc(Br)n2[C@@H]1O[C@@H]2COP(=O)(O)O[C@H]2[C@H]1O | > 114
O=S(=O)(O)c1cccc2c(N=Nc3ccc(O)c4ncccc34)cccc12 | > 114
Nc1ncnc2c1nc(Sc1ccc(Cl)cc1)n2[C@@H]1O[C@@H]2COP(=O)(O)O[C@H]2[C@H]1O | > 114
CCCC(=O)Nc1ncnc2c1ncn2[C@@H]1O[C@@H]2OP(=O)(O)OC[C@H]2[C@H]1OC(=O)CCC | > 114
CCCC(=O)Nc1ncnc2c1ncn2[C@@H]1O[C@@H]2COP(=O)(O)O[C@H]2[C@H]1OC(=O)CCC | > 114
CN(C)c1ccc(N=Nc2ccc(S(=O)(=O)O)cc2)c2ccccc12 | > 114
Nc1nc2c(nc(Br)n2[C@@H]2O[C@@H]3COP(=O)(O)O[C@H]3[C@H]2O)c(=O)[nH]1 | > 114
